The target in one test is Furin (Homo sapiens) (UniProt P09958). Kind of test: Furin counterscreen qHTS for Zika virus inhibitors (AID 1347149). Also: nearly all actives have a fitted effect of over 70% in size. Also: potency is read from the fitted curve at half-maximal effect. Conditions: furin enzymatic counterscreen, fluorogenic substrate; series mostly up to 114 µM. Put shortly: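 Fluorogenic cleavage of BOC-RVRR-AMC (2 microM final, Km ~15 µM) was monitored (ex 340, em 450 nm) at 37C after 15 min RT preincubation of 5 nM furin with compounds in HEPES pH 7.0 buffer with CaCl2 and Triton X-100. Percent inhibition was fitted to a 4-parameter Hill curve.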

Test [1] is described as follows: Confirmatory screen GU Rhodamine qHTS for Zika virus inhibitors qHTS (AID 1347157). Also: nearly all actives have a fitted effect of over 70% in size. Conditions: purified enzyme assay, Rhodamine110 substrate fluorescence, 15 min; series mostly up to 114 µM. Put shortly: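 Compounds, tested up to 114 microM, were incubated for 15 minutes with 25 nM unlinked NS2B-NS3 protease at pH 8.0. Cleavage of 1.5 microM Rhodamine110 substrate was then followed by fluorescence for 15 minutes.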

Test [2] concerns the target Cytochrome P450 2D6 (Homo sapiens) (UniProt P10635). Nature of the test: Cytochrome P450 family 2 subfamily D member 6 (CYP2D6) small molecule antagonists: luciferase biochemical (cell-free) qHTS assay (AID 1645840; active = well fitted curve in the direction sought with a large enough effect in the repeat runs; an effect the other way counts as inactive or inconclusive; also: potency is read from the fitted curve at half-maximal effect; nearly all actives have a fitted effect of over 55% in size). The following applies: P450-Glo CYP2D6 enzyme, luciferin luminescence, 1 h; series mostly up to 57.4 µM. Put shortly:
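P450-Glo luminescent screen: recombinant CYP2D6 enzyme–proluciferin substrate mix preincubated with compound 10 min at room temperature, then NADPH regeneration added for 1 h at room temperature. Detection reagent added for 20 min; luciferin light read as relative luminescence units.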

Test [3] deals with Cytochrome P450 2C9 (Homo sapiens) (UniProt P11712). Nature of the test: Cytochrome P450 family 2 subfamily C member 9 (CYP2C9) small molecule antagonists: luciferase biochemical (cell-free) qHTS assay (AID 1645842; active = well fitted curve in the direction sought with a large enough effect in the repeat runs; an effect the other way counts as inactive or inconclusive; also: potency is read from the fitted curve at half-maximal effect; nearly all actives have a fitted effect of over 55% in size). The following applies: P450-Glo CYP2C9 enzyme assay, luciferin luminescence; series mostly up to 57.4 µM. Put shortly:
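Luminescence, after 20 min with luciferin detection reagent, reflected CYP2C9 turnover during a 1 h NADPH-driven reaction at 37C. Enzyme-substrate mix contained 0.4% bovine serum albumin and was preincubated with compound 10 min at room temperature.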

The nature of test [4]: Confirmatory screen NINDS Rhodamine qHTS for Zika virus inhibitors (AID 1347161).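 Also: purified Zika NS2B-NS3 protease with linked NS2B cofactor domain and Rhodamine110 peptide substrate; nearly all actives have a fitted effect of over 60% in size.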 The following applies: purified enzyme assay, Rhodamine110 substrate fluorescence, 15 min; series mostly up to 114 µM. In short, it runs like this:
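Enzyme (25 nM, linked NS2B-NS3) was preincubated 15 min with compound in 10 mM Tris-HCl pH 8.0, 0.01% Tween 20. Rhodamine110 substrate (1.5 microM) was then added and fluorescence read at start and after 15 min.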

A short description of test [5]: Tertiary RLuc qRT-PCR qHTS assay for Zika virus inhibitors (AID 1347169). Also: top concentration of the series differs between compounds; nearly all actives have a fitted effect of over 55% in size. The following applies: infected Vero cells, reporter luminescence, 48-72 h; series mostly up to 1.74 µM. Put shortly: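 Vero cells (1,000/well) infected with recombinant ZIKV-RLuc (Cambodian) at MOI 1-2 after compound addition, 48-72 hrs at 37 degrees C. Live-cell Renilla luciferase substrate added; luminescence read after 1-1.5 hrs.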

Test [6] deals with Calcium and integrin-binding protein 1 (Homo sapiens) (UniProt Q99828). Kind of test: Primary qHTS for Identification of Calcium Integrin Binding Protein 1 (CIB1) Competitor (AID 1508620).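 Also: GST tagged CIB1 binding a fluorescein labelled alphaIIb integrin peptide tracer; top concentration of the series differs between compounds.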 Conditions: CIB1-GST / FITC-alphaIIb peptide fluorescence polarization; series mostly up to 114 µM. Put shortly:
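Fluorescence polarization competition: GST-tagged CIB1 (1 uM final) preincubated with compound 15 min at room temperature, then FITC-labelled alphaIIb peptide (100 nM final) added. After 15 min at room temperature, polarization read at Ex 480/Em 540.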

Records with an inconclusive call do not appear. Values without a mark were called inactive. Active and inactive are the calls of the source. Unless noted, calls follow the shape of the dose curve; as a rule, active = well fitted curve in the direction sought with a large enough effect; inconclusive = small, poorly fitted or top-dose-only effect, or another doubt; inactive = no such curve, though single readings can be large; an effect the other way counts as inactive or inconclusive.

Sequence of Furin (Homo sapiens) (P09958 whole entry, looked up): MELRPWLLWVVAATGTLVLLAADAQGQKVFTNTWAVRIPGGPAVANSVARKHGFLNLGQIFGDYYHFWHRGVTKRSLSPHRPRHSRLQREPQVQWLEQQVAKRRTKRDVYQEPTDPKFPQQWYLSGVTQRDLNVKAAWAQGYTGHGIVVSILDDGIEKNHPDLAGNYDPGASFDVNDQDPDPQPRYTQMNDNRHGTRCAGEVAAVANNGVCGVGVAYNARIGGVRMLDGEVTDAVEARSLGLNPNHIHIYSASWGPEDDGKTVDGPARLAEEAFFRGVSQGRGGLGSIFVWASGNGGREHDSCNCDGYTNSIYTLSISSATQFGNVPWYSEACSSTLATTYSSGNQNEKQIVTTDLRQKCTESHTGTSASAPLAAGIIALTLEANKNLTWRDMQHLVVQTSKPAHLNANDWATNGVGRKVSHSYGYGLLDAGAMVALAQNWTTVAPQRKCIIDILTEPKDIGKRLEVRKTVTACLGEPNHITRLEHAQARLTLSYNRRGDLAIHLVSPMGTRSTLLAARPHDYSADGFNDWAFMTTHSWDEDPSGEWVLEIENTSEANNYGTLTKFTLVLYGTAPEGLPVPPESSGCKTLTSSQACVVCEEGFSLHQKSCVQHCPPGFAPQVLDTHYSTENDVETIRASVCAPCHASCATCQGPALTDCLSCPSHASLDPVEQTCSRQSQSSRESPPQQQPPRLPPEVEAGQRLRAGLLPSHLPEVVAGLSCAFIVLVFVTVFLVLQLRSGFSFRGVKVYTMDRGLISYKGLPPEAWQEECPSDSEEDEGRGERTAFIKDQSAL
Sequence of Calcium and integrin-binding protein 1 (Homo sapiens) (Q99828 whole entry, looked up): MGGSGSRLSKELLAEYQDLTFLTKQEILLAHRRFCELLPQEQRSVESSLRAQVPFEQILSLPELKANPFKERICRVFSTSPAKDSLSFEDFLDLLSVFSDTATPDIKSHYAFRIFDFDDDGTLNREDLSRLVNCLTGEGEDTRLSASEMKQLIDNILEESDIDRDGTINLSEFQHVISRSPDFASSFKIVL
Sequence of Cytochrome P450 2D6 (Homo sapiens) (P10635 whole entry, looked up): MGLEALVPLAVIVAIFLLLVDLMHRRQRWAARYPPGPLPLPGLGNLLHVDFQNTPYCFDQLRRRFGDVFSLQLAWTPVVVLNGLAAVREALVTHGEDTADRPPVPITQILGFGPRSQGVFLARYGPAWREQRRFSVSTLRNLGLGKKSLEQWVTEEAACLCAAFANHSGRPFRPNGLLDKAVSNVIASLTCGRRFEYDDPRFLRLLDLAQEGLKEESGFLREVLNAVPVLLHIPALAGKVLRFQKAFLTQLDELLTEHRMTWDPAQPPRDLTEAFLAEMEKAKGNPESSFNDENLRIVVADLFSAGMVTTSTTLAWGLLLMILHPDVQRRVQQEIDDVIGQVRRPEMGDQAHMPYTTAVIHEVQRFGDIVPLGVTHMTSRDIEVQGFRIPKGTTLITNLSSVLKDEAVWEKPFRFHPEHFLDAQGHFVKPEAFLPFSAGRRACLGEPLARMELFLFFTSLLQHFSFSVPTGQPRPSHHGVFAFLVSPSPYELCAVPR
Sequence of Cytochrome P450 2C9 (Homo sapiens) (P11712 whole entry, looked up): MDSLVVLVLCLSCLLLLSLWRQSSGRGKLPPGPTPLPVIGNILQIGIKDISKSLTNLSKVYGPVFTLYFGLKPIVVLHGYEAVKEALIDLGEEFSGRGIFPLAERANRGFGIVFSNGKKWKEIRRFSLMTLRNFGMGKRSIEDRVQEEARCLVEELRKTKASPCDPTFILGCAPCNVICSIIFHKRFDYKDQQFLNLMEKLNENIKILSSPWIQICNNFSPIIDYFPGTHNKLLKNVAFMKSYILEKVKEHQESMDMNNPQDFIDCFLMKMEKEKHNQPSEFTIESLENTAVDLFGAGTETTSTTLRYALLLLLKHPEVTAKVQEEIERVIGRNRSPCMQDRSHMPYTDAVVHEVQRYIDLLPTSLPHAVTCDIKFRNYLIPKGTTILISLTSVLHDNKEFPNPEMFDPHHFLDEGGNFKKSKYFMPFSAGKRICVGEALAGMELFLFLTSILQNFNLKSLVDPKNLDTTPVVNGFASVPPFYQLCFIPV

Regarding `COc1ccc(Nc2nnc(-c3ccc(C)c(S(=O)(=O)NCc4nc5ccccc5[nH]4)c3)c3ccccc23)cc1`, the Potency entry (in the test with Furin (Homo sapiens); in test [1]) was “inactive” throughout. Further, the Potency was 4.25 µM (active) in test [2] and 7.56 µM (active) in test [3].

Take `O=S(=O)(Nc1ccc(O)c(NS(=O)(=O)c2ccccc2)c1)c1ccccc1`: the Potency entry (in the test with Furin (Homo sapiens); in test [1]; in test [4]; in test [5]) was “inactive” throughout. Further, in test [6], the outcome was inactive.

In the case of `O=C(OCC#CCSc1nnc(-c2cccc3ccccc23)o1)c1ccc(F)c(F)c1`, the Potency with Furin (Homo sapiens) was 59.1 µM (active). The Potency entry in test [1], in test [4] and in test [5] was “inactive” throughout. Further, the result in test [6] was inactive.

`CC(C)c1nn2c(=O)cc(COC(=O)c3ccc(NC(=O)c4cccs4)cc3)nc2s1`: the Potency entry (in the test with Furin (Homo sapiens); in test [1]; in test [5]) was “inactive” throughout.

Turning to `O=C(OCC#CCSc1nnc(-c2ccccc2Cl)o1)c1ccc(F)cc1`, the Potency result (in the test with Furin (Homo sapiens); in test [1]; in test [4]) was “inactive” in each case. For the same compound, in test [6], the result was inactive.

Regarding `O=C(OCC#CCSc1nnc(-c2cccc3ccccc23)o1)c1ccc(OC(F)(F)F)cc1`, the Potency with Furin (Homo sapiens) was 46.9 µM (active). For the same compound, the Potency result in test [1], in test [4] and in test [5] was “inactive” throughout. The outcome in test [6] was inactive.

`O=C(OCC#CCSc1nnc(-c2ccc(F)cc2)o1)c1ccc(F)cc1`: the Potency entry (with Furin (Homo sapiens); in test [1]; in test [5]) was “inactive” in each case. In addition, the result in test [6] was inactive.

Values taken from PubChem BioAssay (NCATS).
